Source: PubChem BioAssay (National Center for Advancing Translational Sciences (NCATS))
IL1B secr inh = qHTS for Inhibitors of Inflammasome Signaling: IL-1-beta AlphaLISA Primary Screen. THP-1 LPS/ATP IL-1B secretion, AlphaLISA, 16 h; hits give low values. activity change, % at 57.5 µM. hit rate 4.7% among 360,000; in the data active = activity change below about -50%; inconclusive = mostly about -30% to -49%
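Secreted IL-1B measured by AlphaLISA bead assay after 16 h compound exposure of THP-1 cells; compounds (final up to 57.5 uM) added 1 h before LPS (250 ng/mL) and ATP (1.25 mM) stimulation; lower signal means less secretion.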
uPA generation = qHTS for Inhibitors of Cell Surface uPA Generation. cell surface uPA generation assay, qHTS. Potency, µM (doses to about 38.3 µM), most hits filed as inhibitors. hit rate 0.31% among 330,000; active = well fitted inhibition curve with a large enough effect; inconclusive = small, poorly fitted or top-dose-only effect; inactive = no such curve, though single readings can be large or run the other way; tested in mouse RAW 264.7 cells; also: nearly all actives have a fitted effect of over 55% in size
HT1080 IDH1KD tx = qHTS for induction of synthetic lethality in tumor cells producing 2HG: qHTS for the HT-1080-IDH1KD cell line; HT-1080 IDH1 knockdown viability, ATP luminescence, 48 h; Potency, µM (series often up to 46.1 µM), usual class: cytotoxic; hit rate 2% among 360,000; AID 686971, 2013
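In this qHTS, HT-1080 cells depleted of IDH1 are exposed for 48 h at 37 °C to compound titrations. Toxicity is scored from CellTiter-Glo luminescence, with DMSO as full viability and medium alone as none.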
HT1080-NT tox = qHTS for induction of synthetic lethality in tumor cells producing 2HG: qHTS for the HT-1080-NT fibrosarcoma cell line. HT-1080-NT fibrosarcoma viability, CellTiter-Glo ATP luminescence, 48 h. Potency, µM (titrated, usually from 46.1 µM), hits mostly cytotoxic. hit rate 1.6% among 360,000. AID 686970, 2013;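 also: NT is the 2HG producing partner of a matched IDH1 knockdown line; nearly all actives have a fitted effect of over 55% in size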
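Toxicity toward the 2HG-producing NT line was scored as %Activity, normalised to DMSO and no-cell wells, from CellTiter-Glo luminescence after 48 hours' treatment.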
DT40 TDP1 no CPT = qHTS for Inhibitors of human tyrosyl-DNA phosphodiesterase 1 (TDP1): qHTS in cells in absence of CPT; DT40 Tdp1-/- hTDP1 cells, no CPT, ATP luminescence, 48 h; Potency, µM (series often up to 46.2 µM), usual class: inhibitors; hit rate 15% among 420,000; also: nearly all actives have a fitted effect of over 55% in size
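Chicken DT40 Tdp1-/- cells stably complemented with human TDP1 were seeded at 400 cells/well with DMSO in place of 20 nM camptothecin. After compound pinning, cells grew at least 48 hr at 37 °C; viability read by CellTiter-Glo luminescence.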
TDP1 cell CPT = qHTS for Inhibitors of human tyrosyl-DNA phosphodiesterase 1 (TDP1): qHTS in cells in presence of CPT. chicken DT40 Tdp1-/-;hTDP1 cells + 20 nM CPT, ATP luminescence, 48 h. Potency, µM (top dose mostly 46.2 µM), usual class: inhibitors. hit rate 12% among 420,000; also: nearly all actives have a fitted effect of over 55% in size
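Cell growth measured by CellTiter-Glo luminescence after a minimum 48 h, 37 C compound exposure with 20 nM CPT in Tdp1-knockout DT40 cells stably expressing hTDP1, seeded 400/well; qHTS titration format.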
Numbers stand for hits. An excerpt weighted towards active compounds, which were near 19% of everything screened. Unless noted, calls follow the shape of the dose curve; as a rule, active = well fitted curve in the direction sought with a large enough effect; inconclusive = small, poorly fitted or top-dose-only effect, or another doubt; inactive = no such curve, though single readings can be large; an effect the other way counts as inactive or inconclusive.

Results for c1ccc(-c2nnc3nc(N4CCCCC4)nc(N4CCCCC4)n23)cc1 ?
IL1B secr inh: inactive; uPA generation: inactive; HT1080 IDH1KD tx: inactive; HT1080-NT tox: inactive; DT40 TDP1 no CPT: 15µM; TDP1 cell CPT: 18µM

What do the screens show for `Cc1ccc(S(=O)(=O)NC(=O)C2(C)CCN2C(=O)c2ccccc2CCc2ccccc2)nc1` (configuration not stated)?
IL1B secr inh: inactive; HT1080 IDH1KD tx: inactive; HT1080-NT tox: inactive; DT40 TDP1 no CPT: inactive; TDP1 cell CPT: inactive

How did N/C(=N\c1nc2c(c(=O)[nH]1)CCC2)Nc1cccc(Cl)c1 do in these assays?
IL1B secr inh: inactive; uPA generation: inactive; HT1080 IDH1KD tx: inconclusive; HT1080-NT tox: inconclusive; DT40 TDP1 no CPT: 26µM; TDP1 cell CPT: 21µM

How did NC(=O)c1ccc[n+](Cc2ccccc2)c1 do in these assays?
IL1B secr inh: inactive; uPA generation: inactive; HT1080 IDH1KD tx: inactive; HT1080-NT tox: inactive; DT40 TDP1 no CPT: inactive; TDP1 cell CPT: inactive

How did CC(=O)Nc1ccc(-c2ccnc3c2CC(C(=O)NCc2ccc(N4CCN(C)CC4)cc2)O3)cc1 (configuration not stated) do in these assays?
IL1B secr inh: inactive; HT1080 IDH1KD tx: inactive; HT1080-NT tox: inactive; DT40 TDP1 no CPT: inconclusive; TDP1 cell CPT: inconclusive

Results for COC(=O)[C@H]1[C@H](c2ccccc2)[C@H](C(=O)OC)O[C@H]1c1ccccc1 ?
IL1B secr inh: inactive; uPA generation: inactive; HT1080 IDH1KD tx: inactive; HT1080-NT tox: inactive; DT40 TDP1 no CPT: inactive; TDP1 cell CPT: inactive

How did CC(C)(C)c1ccc(-c2nc(C#N)c(NCCCn3ccnc3)o2)cc1 do in these assays?
IL1B secr inh: -94.8; uPA generation: inactive; HT1080 IDH1KD tx: 23.1µM; HT1080-NT tox: 20.6µM; DT40 TDP1 no CPT: inconclusive; TDP1 cell CPT: inconclusive

Results for CC(=O)Nc1ccc(OCC(O)CN2CCN(Cc3ccccc3)CC2)cc1 (configuration not stated) ?
IL1B secr inh: inactive; uPA generation: inactive; HT1080 IDH1KD tx: inactive; HT1080-NT tox: inactive; DT40 TDP1 no CPT: inactive; TDP1 cell CPT: inactive

Results for CCOC(=O)[C@]12CCC=C1N(Cc1ccccc1)C(=O)[C@H](CC(=O)NCc1cccs1)C2 ?
IL1B secr inh: inactive; HT1080 IDH1KD tx: inactive; HT1080-NT tox: inactive; DT40 TDP1 no CPT: 23.1µM; TDP1 cell CPT: inconclusive

What do the screens show for `CCOC(=O)[C@H]1[C@H]2COc3ccc(OC)cc3[C@@H]2N2C(=O)c3cc(C)ccc3NC(=O)[C@@]12C`?
IL1B secr inh: inactive; uPA generation: inactive; HT1080 IDH1KD tx: inactive; HT1080-NT tox: inactive; DT40 TDP1 no CPT: inactive; TDP1 cell CPT: inactive

How did CCN(Cc1ccccc1)c1ccc(/C=N/N=C(N)N)cc1 do in these assays?
IL1B secr inh: -99.7; uPA generation: inactive; HT1080 IDH1KD tx: inconclusive; HT1080-NT tox: 18.4µM; DT40 TDP1 no CPT: 13µM; TDP1 cell CPT: 10.3µM

What do the screens show for `CCCSc1ccc([C@@H]2[C@@H]3C(=O)N(CC)C(=O)[C@@H]3[C@]3(C(=O)OC)CCCCN23)cc1OC`?
IL1B secr inh: inactive; uPA generation: inactive; HT1080 IDH1KD tx: inactive; HT1080-NT tox: inactive; DT40 TDP1 no CPT: 23µM; TDP1 cell CPT: 16µM

How did CCCN(CCC)S(=O)(=O)c1ccc(NC(=O)Cc2cccs2)cc1 do in these assays?
IL1B secr inh: inactive; uPA generation: inactive; HT1080 IDH1KD tx: inactive; HT1080-NT tox: inactive; DT40 TDP1 no CPT: inactive; TDP1 cell CPT: inactive

What do the screens show for `COc1cccc(OC)c1OCCOc1ccc(C(=O)c2ccccc2)cc1`?
IL1B secr inh: inconclusive; uPA generation: inactive; HT1080 IDH1KD tx: inactive; HT1080-NT tox: inactive; DT40 TDP1 no CPT: inconclusive; TDP1 cell CPT: inconclusive

Results for COc1cc(C2c3cc4c(cc3OC(NCCc3ccccc3)C2C)OCO4)cc(OC)c1OC (configuration not stated) ?
IL1B secr inh: inactive; uPA generation: inactive; HT1080 IDH1KD tx: 1µM; HT1080-NT tox: 1µM; DT40 TDP1 no CPT: 0.82µM; TDP1 cell CPT: 1µM
